# Reference: the supplement of paper PMC8728848
# The entries come from a sample that favours the strongest signals as a whole.
# Key:
# Assay in all cases: glycan array binding signal (z-score within array); higher = stronger binding
# Settings in all cases: glycan notation: IUPAC condensed, linker removed
# [1] = target: Fuc(a1-2)Gal
# Outline: (§1)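 Glycan array data came from 3228 arrays in the Consortium for Functional Glycomics database, and only arrays with an available protein sequence were kept. Glycan names were put into IUPAC-condensed notation, and columns mapping to the same glycan were averaged. The binding signal is a within-array Z-score, averaged across arrays of one protein sequence run at different concentrations or buffers and across linkers. A negative Z-score can be read as non-binding.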
# [2] = target: Fuc(a1-2)Gal6S(b1-4)Glc
# Outline: as §1
# [3] = target: Fuc(a1-3)[Gal(b1-4)]GlcNAc(b1-2)Man(a1-6)[Gal(b1-4)GlcNAc(b1-2)Man(a1-3)]Man(b1-4)GlcNAc(b1-4)GlcNAc
# Outline: as §1
# [4] = target: Fuc(b1-3)GlcNAc
# Outline: as §1
# [5] = target: Gal(a1-3)Gal(b1-3)GlcNAc
# Outline: as §1
# [6] = target: Gal(a1-4)Gal(b1-4)GlcNAc
# Outline: as §1
# [7] = target: Gal(b1-3)GlcNAc(b1-3)Gal(b1-4)GlcNAc
# Outline: as §1
# [8] = target: Gal3S(b1-3)[Fuc(a1-4)]GlcNAc
# Outline: as §1
# [9] = target: Gal4S(b1-4)GlcNAc
# Outline: as §1
# [10] = target: Gal6S(b1-4)GlcNAc6S
# Outline: as §1
# [11] = target: GalNAc(a1-3)Gal
# Outline: as §1
# [12] = target: GalNAc(b1-3)Gal(a1-4)Gal(b1-4)GlcNAc(b1-3)Gal(b1-4)Glc
# Outline: as §1
# [13] = target: Glc(a1-4)Glc
# Outline: as §1
# [14] = target: GlcNAc(b1-3)[GlcNAc(b1-6)]GalNAc
# Outline: as §1
# [15] = target: GlcNAc3Prop(b1-4)GlcNAc
# Outline: as §1
# [16] = target: Kdn(a2-3)Gal(b1-3)GlcNAc
# Outline: as §1
# [17] = target: Man(a1-2)Man(a1-2)Man(a1-6)[Man(a1-3)]Man
# Outline: as §1
# [18] = target: Man(a1-3)[Man(a1-6)]Man
# Outline: as §1
# [19] = target: Man(a1-3)[Man(a1-6)]Man(a1-6)[Man(a1-2)Man(a1-3)]Man(b1-4)GlcNAc(b1-4)GlcNAc
# Outline: as §1
# [20] = target: Man(a1-3)[Man(a1-6)]Man(a1-6)[Man(a1-3)]Man(b1-4)GlcNAc(b1-4)GlcNAc
# Outline: as §1
# [21] = target: Man(a1-6)Man
# Outline: as §1
# [22] = target: Neu5Ac(a2-3)Gal(b1-3)GalNAc(b1-4)[Neu5Ac(a2-3)]Gal(b1-4)Glc
# Outline: as §1
# [23] = target: Neu5Ac(a2-3)Gal(b1-3)GlcNAc(b1-3)Gal(b1-3)GlcNAc
# Outline: as §1
# [24] = target: Neu5Ac(a2-3)Gal(b1-3)[Fuc(a1-4)]GlcNAc
# Outline: as §1
# [25] = target: Neu5Ac(a2-3)Gal(b1-3)[Neu5Ac(a2-3)Gal(b1-4)]GlcNAc
# Outline: as §1
# [26] = target: Neu5Ac(a2-3)Gal(b1-3)[Neu5Ac(a2-6)]GalNAc
# Outline: as §1
# [27] = target: Neu5Ac(a2-3)Gal(b1-4)Glc
# Outline: as §1
# [28] = target: Neu5Ac(a2-3)Gal(b1-4)GlcNAc(b1-2)Man(a1-3)[Neu5Ac(a2-6)Gal(b1-4)GlcNAc(b1-2)Man(a1-6)]Man(b1-4)GlcNAc(b1-4)GlcNAc
# Outline: as §1
# [29] = target: Neu5Ac(a2-3)Gal(b1-4)GlcNAc(b1-3)Gal(b1-4)[Fuc(a1-3)]GlcNAc
# Outline: as §1
# [30] = target: Neu5Ac(a2-3)Gal(b1-4)GlcNAc6S
# Outline: as §1
binder,measurement,setting,value
"Spy0252 (Streptococcus pyogenes), Q9A1I9_STRP1 (protein) MNMKKLASLAMLGASVLGLAACGGKSQKEAGASKSDTAKTEITWWAFPVFTQEKAEDGVGTYEKKLIAAFEKANPEIKVKLETIDFTSGPEKITTAIEAGTAPDVLFDAPGRIIQYGKNGKLADLNDLFTEEFTKDVNNDKLIQASKAGDTAYMYPISSAPFYMALNKKMLKDAGVLDLVKEGWTTDDFEKVLKALKDKGYNPGSFFANGQGGDQGPRAFFANLYSSHITDDKVTKYTTDDANSIKAMTKISNWIKDGLMMNGSQYDGSADIQNFANGQTSFTILWAPAQPGIQAKLLEASKVDYLEIPFPSDDGKPELEYLVNGFAVFNNKDEQKVAASKTFIQFIADDKEWGPKNVVRTGAFPVRTSYGDLYKDKRMEKIAEWTKFYSPYYNTIDGFAEMRTLWFPMVQAVSNGDEKPEDALKAFTEKANKTIKKTQ",glycan array binding signal (z-score),[1],-0.143
same,glycan array binding signal (z-score),[2],-0.255
same,glycan array binding signal (z-score),[3],-0.236
same,glycan array binding signal (z-score),[4],-0.263
same,glycan array binding signal (z-score),[5],-0.267
same,glycan array binding signal (z-score),[6],-0.203
same,glycan array binding signal (z-score),[7],-0.267
same,glycan array binding signal (z-score),[8],-0.259
same,glycan array binding signal (z-score),[9],-0.249
same,glycan array binding signal (z-score),[10],-0.268
same,glycan array binding signal (z-score),[11],-0.212
same,glycan array binding signal (z-score),[12],5.38
same,glycan array binding signal (z-score),[13],0.228
same,glycan array binding signal (z-score),[14],-0.259
same,glycan array binding signal (z-score),[15],0.218
same,glycan array binding signal (z-score),[16],-0.248
same,glycan array binding signal (z-score),[17],-0.258
same,glycan array binding signal (z-score),[18],-0.267
same,glycan array binding signal (z-score),[19],-0.273
same,glycan array binding signal (z-score),[20],-0.271
same,glycan array binding signal (z-score),[21],-0.283
same,glycan array binding signal (z-score),[22],-0.256
same,glycan array binding signal (z-score),[23],-0.195
same,glycan array binding signal (z-score),[24],-0.279
same,glycan array binding signal (z-score),[25],-0.223
same,glycan array binding signal (z-score),[26],-0.085
same,glycan array binding signal (z-score),[27],5.54
same,glycan array binding signal (z-score),[28],-0.259
same,glycan array binding signal (z-score),[29],6.21
same,glycan array binding signal (z-score),[30],-0.268
